Shiga toxin inh = inhibitors of Shiga toxin in Vero cells; 9.2% of 290,000 active; inhibition, % at 38.7 µM; AID 2315; Vero cells, Shiga toxin protein synthesis inhibition reporter; in the data active = inhibition mostly above about 28%, no sharp cut-off; inactive = mostly below about 43%; also: 0% is about no effect
CHX counter = counter-screen for Shiga toxin inhibitors: cycloheximide protein synthesis inhibition; cell reporter, cycloheximide protein synthesis inhibition counterscreen; max response, %; 12% of 300,000 active; in the data active = max response mostly above about 13%, no sharp cut-off; inactive = mostly below about 14%; also: read at 38.3 µM for the half of the compounds with a filed dose; 0% is about no effect
Giardia FBPA inh = blocks Giardia fructose-bisphosphate aldolase activity. Potency, µM (series often up to 59.6 µM), inactives show at the top dose activity, negative = inhibition, actives largely listed as inhibitors. AID 2451. 0.71% of 290,000 active. A8B2U2. purified Giardia FBPA; also: potency is read from the fitted curve at half-maximal effect; % is scaled to controls: 0 for no effect and ±100 for the full control effect; nearly all actives have a fitted effect of over 55% in size
Target sequence (A8B2U2 whole entry, looked up): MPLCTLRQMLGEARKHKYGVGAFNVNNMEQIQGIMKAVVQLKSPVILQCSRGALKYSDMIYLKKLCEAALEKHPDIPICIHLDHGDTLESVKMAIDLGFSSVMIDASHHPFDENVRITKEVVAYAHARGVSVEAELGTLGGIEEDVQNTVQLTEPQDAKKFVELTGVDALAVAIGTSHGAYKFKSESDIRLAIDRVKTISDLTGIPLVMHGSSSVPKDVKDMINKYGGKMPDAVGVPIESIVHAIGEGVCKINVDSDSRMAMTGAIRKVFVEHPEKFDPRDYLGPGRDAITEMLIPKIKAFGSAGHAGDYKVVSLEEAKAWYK
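Giardia FBPA (40 nM reagent) was preincubated 10 min at RT with compound (up to 57.5 uM final), then substrate plus GAPDH/TPI/NAD/arsenate coupling system with diaphorase/resazurin was added; resorufin fluorescence (525/598 nm) was read after 20 min.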
Pf growth 48h = inhibits P. falciparum growth in the first generation, 48 h; AID 504832; Potency, µM (top dose mostly 28.7 µM), inactives show at the highest dose activity change, negative = inhibition, usual class: inhibitors; 5.9% of 310,000 active; P. falciparum luciferase growth in erythrocytes, 48 h; also: potency is read from the fitted curve at half-maximal effect; % is scaled to controls: 0 for no effect and ±100 for the full control effect
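Parasite viability was followed by luminescence of a genomically integrated firefly luciferase. Cultures held 0.1% parasitemia at 2% hematocrit (final), incubated under 5% CO2 at 37 C.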
NS1 inh = inhibitors of influenza NS1 protein function | Potency, µM (highest dose often 46.1 µM), without a hit: top-dose activity, positive = more growth | 0.4% of 270,000 active; calls by dose curve; also: potency is read from the fitted curve at half-maximal effect; actives are rising curves; nearly all actives have a fitted effect of over 50% in size
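In this qHTS, NS1 from influenza A is expressed in budding yeast, where it slows growth. Cells are switched from glucose to 2% galactose medium (pH 6.0, -URA), treated with compound, and growth recovery is read at OD600.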
Pf growth 96h = P. falciparum growth inhibition at 96 hour, primary screen for plastid delayed-death inhibitors | P. falciparum luciferase reporter growth, 96 h | Potency, µM (top dose mostly 28.7 µM), for the others: at the top dose activity change, negative = inhibition, most hits filed as inhibitors | 6.9% of 320,000 active | AID 504834; also: potency is read from the fitted curve at half-maximal effect; % is scaled to controls: 0 for no effect and ±100 for the full control effect
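Readout is luminescence from an integrated firefly luciferase in P. falciparum. Red cells, 2% hematocrit and 0.05% parasitemia final, were cultured with compound through two parasite generations (96 hours) at 37 C, 5% CO2.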
Numbers without * were called inactive; i = inactive; ? = inconclusive; · = no result shown. Sampled rows, rich in hits. Any-hit rate of the full collection: about 21%. Unless noted, calls follow the shape of the dose curve; as a rule, active = well fitted curve in the direction sought with a large enough effect; inconclusive = small, poorly fitted or top-dose-only effect, or another doubt; inactive = no such curve, though single readings can be large; an effect the other way counts as inactive or inconclusive.

SMILES	Shiga toxin inh	CHX counter	Giardia FBPA inh	Pf growth 48h	NS1 inh	Pf growth 96h
Cc1ccc(OCc2cc(C(=O)NC3CCCCC3)no2)cn1	-5.8	8.5	0.4%	16.7%	-12.7%	13.1µM*
COc1cc(/C=C/C(=O)NCC2CCCCC2)cc(OC)c1OC	-7.5	2.5	2.3%	2.4%	4.1%	?
CC(C)c1ccc(/C=C/C(=O)O)cc1	-0.7	4.5	3.6%	8.1%	-88.2%	2.1%
Cc1ccc2nsnc2c1S(=O)(=O)Nc1ccccc1C(=O)O	-10.7	-3.8	-9.6%	-2.7%	0.4%	-4.6%
CC(C)Cn1c(SCC(=O)N2CCc3ccccc3C2)nc2cc(Cl)ccc2c1=O	-2.3	-3.2	0.4%	?	11.4%	4.65µM*
COCCN(Cc1cc2ccc(C)cc2[nH]c1=O)S(=O)(=O)c1ccccc1	-7.8	-4.3	-1.7%	0.0%	-19.3%	?
O=C(O)CN1C(=O)c2ccc(C(=O)c3ccccc3)cc2C1=O	-7.0	-2.9	13.2%	16.4%	3.2%	17.3%
COC(=O)c1cc(C(=O)OC)cc(N2C(=O)CC(NNC(=O)c3ccccc3Br)C2=O)c1 (stereo not given)	-9.4	-2.3	-0.5%	?	18.7%	100.4%
C=CCn1cc(CN2CCC(C(=O)Nc3cccc(-c4cccc(F)c4)c3)CC2)c(C)n1	-1.9	-2.2	·	14.7µM*	-2.4%	?
COC(=O)CCCCCc1ccc(C(C)=O)s1	11.2	11.8*	12.3%	12.1%	-6.7%	33.8%
CCCCN(CC)C(=O)c1cc2cc3ccc(OC)cc3nc2o1	80.0*	27.3*	-2.7%	11.7µM*	-14.8%	5.22µM*
CC/C(=N\NC(=O)c1nnn(-c2nonc2N)c1-c1cccs1)c1ccccc1	-3.2	-1.5	8.8%	32.4%	3.8%	-0.8%
Clc1ccc(-c2cn3cc(Cl)ccc3n2)cc1	73.9*	42.2*	-21.3%	·	-2.8%	77.8%
Cc1cc(C(=O)OCC(=O)Nc2cc(S(=O)(=O)N(C)C)ccc2C)c2ccccc2n1	-15.1	-2.4	3.2%	2.0%	·	3.3%
Cc1ccc(/C=N/NC(=O)CSc2nc3ccccc3s2)o1	25.5	12.2*	-26.2%	19.8%	14.1%	31.6%
CCOC(=O)c1c(NC(=O)CSc2nc3ccc(C)cc3[nH]2)sc2c1CC(C)(C)NC2(C)C	·	·	·	4.65µM*	·	4.65µM*
Cc1nc(-c2ccccn2)sc1C(=O)O	18.2	3.6	-23.7%	76.9%	·	79.1%
CC(=O)c1cccc(OCC(=O)N2CCCc3ccccc32)c1	31.7	22.7*	4.2%	-13.6%	-0.9%	0.9%
COc1cccc(NC(=O)COc2coc(CN3CCc4ccccc4C3)cc2=O)c1	·	·	·	19.8%	·	?
O=C1/C(=C/c2ccc([N+](=O)[O-])cc2)CCC1C1CCCC1 (stereo not given)	31.3	17.6*	7.9%	43.7%	-4.4%	i
Cc1cc(C)nc(NC(=O)c2ccc(Br)s2)n1	·	1.0	14.9%	42.9%	-4.9%	30.5%
COc1ccc(NC(=O)c2cccc(N3C(=O)C4C5C=CC(C5)C4C3=O)c2)cc1Cl (stereo not given)	13.9	-1.4	·	?	13.0%	6.6%
Cn1c2ccccc2c2cc(/C=N/NC(=O)c3ccc(N)cc3)ccc21	24.0	12.6	·	13.1µM*	-52.3%	?
COc1ccc2nc(SCC(=O)N3CCCCCC3)c(C#N)cc2c1	86.9*	14.6*	-27.8%	?	-21.8%	-15.7%
CC[C@]1(OC(=O)CN)C(=O)OCc2c1cc1n(c2=O)Cc2cc3ccccc3nc2-1	·	·	·	·	-10.6%	·
SMILES	Shiga toxin inh	CHX counter	Giardia FBPA inh	Pf growth 48h	NS1 inh	Pf growth 96h
Cc1ccccc1NC(=O)CSc1cn[nH]n1	-7.2	-4.6	-3.7%	26.6%	-0.8%	16.3%
CCCCOC(=O)Nc1ccc(S(=O)(=O)Nc2nc(C)cc(C)n2)cc1	-15.7	-1.7	-0.2%	-4.6%	6.2%	?
Cn1c(SCCCC(=O)c2ccccc2)nnc1-c1ccncc1	26.8	-4.1	-21.4%	-17.4%	2.2%	-1.2%
O=C(COc1ccc(-c2ccccc2)cc1)N1CCCC1	20.7	-0.4	-1.7%	?	-5.6%	31.0%
NS(=O)(=O)c1ccc(CCNC(=O)COC(=O)C2CCC2)cc1	-3.2	-4.5	-8.9%	3.9%	4.4%	?
CC(=O)Nc1nc(-c2ccccc2)ns1	38.1*	23.3*	-3.4%	161.1%	-10.4%	146.1%

High-throughput results (PubChem BioAssay)
